Experimental data: the supplement of paper PMC3334620
The full ranking holds about 33,000 sequences; the median of “E-score (-0.5 to 0.5)” is about -0.035, and the highest 2% start at about 0.34. What follows is part of a selection rich in the highest values, with near analogues and random picks from the rest.

Target: T1, Mot3 (UniProt P54785)
T1 sequence: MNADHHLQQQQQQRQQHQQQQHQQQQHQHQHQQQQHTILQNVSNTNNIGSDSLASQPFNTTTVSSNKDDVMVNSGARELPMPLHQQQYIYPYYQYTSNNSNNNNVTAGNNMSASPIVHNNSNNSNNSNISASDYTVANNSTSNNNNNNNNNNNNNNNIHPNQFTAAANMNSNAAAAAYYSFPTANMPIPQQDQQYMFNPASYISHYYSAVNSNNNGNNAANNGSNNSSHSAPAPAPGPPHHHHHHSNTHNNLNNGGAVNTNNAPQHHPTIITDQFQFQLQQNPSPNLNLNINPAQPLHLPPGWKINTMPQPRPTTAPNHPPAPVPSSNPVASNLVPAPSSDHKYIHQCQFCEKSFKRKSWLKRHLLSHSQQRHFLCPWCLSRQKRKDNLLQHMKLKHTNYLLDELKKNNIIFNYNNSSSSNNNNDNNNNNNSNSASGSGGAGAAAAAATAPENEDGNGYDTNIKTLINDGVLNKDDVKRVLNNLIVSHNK
Assay: PBM E-score (8-mer binding enrichment) (E-score (-0.5 to 0.5)); higher = stronger / more preferred TF binding
Details: protein concentration: 200 nM; construct: GST-full length
Outline: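 The E-score, a modified Wilcoxon-Mann-Whitney statistic, was computed by the Universal PBM Analysis Suite for every ungapped eight-base word pooled with its reverse complement. Scans behind it were normalised with masliner after bound GST-tagged yeast transcription factors were detected with fluorescent anti-GST. The proteins, at about 100-200 nM, had been applied to universal all-10-mer Agilent arrays made double-stranded by primer extension.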

| Sequence | PBM E-score |
| --- | --- |
| AGGAGTGC | -0.146 |
| AGCAAGAA | -0.0228 |
| CGGAACCG | -0.249 |
| GAGCGCTC | -0.331 |
| AAAAGGTC | -0.161 |
| GTGTTGTA | 0.283 |
| GGGCACAC | 0.178 |
| ATGGCCAT | -0.171 |
| AATTGCGC | 0.0861 |
| CTCATGTC | 0.191 |
| TATTTCAA | 0.159 |
| CCGTTGTA | 0.125 |
| ACAAAGGC | 0.36 |
| AGATTACT | 0.101 |
| GCGCGTAC | 0.117 |
| ATACGGTC | -0.061 |
| CGGCATCA | -0.0726 |
| CAGTTAAA | 0.0473 |
| ATGAACGG | 0.0117 |
| AGTACACA | 0.313 |
| ATCTGAAA | -0.0689 |
| ATAGGAAC | 0.456 |
| ACAACACA | 0.337 |
| ATGTAAAA | 0.415 |
| TGCAGGAA | 0.443 |
| AAGTCCAC | -0.187 |

| Sequence | PBM E-score |
| --- | --- |
| ACACGCTA | 0.356 |
| AAAGGCAT | 0.39 |
| GTTGCCTA | 0.488 |
| GGGAAAAC | -0.195 |
| CTAAAGGA | 0.148 |
| GTCTATGA | 0.0543 |
| ATTTAACG | 0.247 |
| AAGCCTCC | -0.243 |
| AGAACGCT | -0.186 |
| GGGCAAGA | 0.0525 |
| AGGAACTA | 0.38 |
| ACCAGCGT | -0.0988 |
| AAAGTGGG | -0.0287 |
| AGTCTATA | -0.0584 |
| CCTCTAGA | -0.0256 |
| AATACCCC | -0.248 |
| AGGCAAGC | 0.489 |
| TAACGCAA | 0.2 |
| ATGCGCTG | -0.00636 |
| ACTAGGGG | -0.223 |
| TGCAGTAA | 0.0245 |
| ACAGGAAT | 0.107 |
| ACGCATGC | 0.169 |
| TCCAGGCA | 0.463 |
| ACCTGTCA | -0.0178 |
| CCACGGTA | -0.191 |

| Sequence | PBM E-score |
| --- | --- |
| ACTACACA | 0.331 |
| ATGCTTAG | 0.0516 |
| TTCAGGAA | 0.337 |
| ACTATGTA | 0.36 |
| CAACACGG | 0.302 |
| AGTTTTCA | -0.204 |
| ATGAGGCC | -0.174 |
| AGGACACG | 0.071 |
| AAGTGCTC | -0.203 |
| CTCCGAAC | -0.132 |
| GGGAAGCA | -0.178 |
| CTAACTCC | -0.141 |
| TAAATACA | 0.366 |
| ACAGTTCT | -0.132 |
| CGTTATAA | 0.15 |
| TAAAGCTA | 0.19 |
| CAAGGCGC | 0.191 |
| CATTACAC | 0.384 |
| ATTAGCCA | -0.147 |
| GACTGATA | -0.216 |
| CATGTTAG | 0.332 |
| CATTACAA | 0.301 |
| CTAGGCCC | -0.21 |
| GCCTGTTA | 0.35 |
| CAATTACC | 0.12 |
| CTGTGTAA | 0.41 |

| Sequence | PBM E-score |
| --- | --- |
| AACCATTA | 0.117 |
| TCAACGGA | -0.113 |
| CGGACAAC | -0.0115 |
| GCCTTGCA | -0.00236 |
| CAATGGAC | -0.189 |
| GCCTGTAC | 0.338 |
| ACTTTCCT | 0.383 |
| AAACATGC | 0.288 |
| CTAGGAGC | -0.225 |
| AGTAGGAT | 0.0448 |
| GGATTTAC | 0.174 |
| CTCATGTA | 0.359 |
| CTGAACCA | 0.0648 |
| AAGTTCCG | 0.0427 |
| GGTAGGGA | -0.104 |
| CGGCAAAG | -0.226 |
| CTGCCTAA | 0.258 |
| ACATTACG | 0.271 |
| GGGTACCA | -0.0217 |
| GGCATGTA | 0.376 |
| ACTAGGCC | -0.141 |
| TCATTAGA | 0.0474 |
| ATTGGCCG | -0.176 |
| CCCATGTA | 0.377 |
| ATGACCAT | 0.0148 |
| ACCTGCGA | 0.0659 |

| Sequence | PBM E-score |
| --- | --- |
| ATACACGG | 0.375 |
| GACCTGAA | -0.107 |
| ACGATCTC | -0.198 |
| AAAGTAGC | -0.0505 |
| CCCTTGTA | 0.237 |
| GATTACTA | 0.122 |
| ACAGGCTG | 0.0165 |
| TGGAAAAA | 0.0684 |
| CTTGCCGC | -0.231 |
| ACCTAGCA | 0.0477 |
| AGCCTCAA | -0.265 |
| ATAGGGAT | 0.0533 |
| AAATGTAG | 0.151 |
| CAAGGCAC | 0.488 |
| CTAATTAC | 0.289 |
| AAGCACGG | 0.0983 |
| GTGTACAC | 0.344 |
| GTGATAGA | -0.0161 |
| AGGAAACG | 0.339 |
| GTGCCTAA | 0.49 |
| ATGGCATC | -0.162 |
| TCATTACA | 0.359 |
| GCTTACAA | 0.197 |
| GTCACCTA | -0.0234 |
| ACAACGGC | -0.0371 |
| AGGAAATC | 0.373 |

| Sequence | PBM E-score |
| --- | --- |
| GAAAGGAC | -0.118 |
| CCCTGGCC | -0.264 |
| CAAGTTGC | 0.144 |
| CAAGCGTC | -0.0912 |
| CGAGGCAC | 0.411 |
| ATTACAGC | 0.127 |
| TGGGTACA | 0.0297 |
| AATGAGCT | -0.0919 |
| GCACACCA | 0.143 |
| CACTGGCC | -0.267 |
| GGCACCGA | 0.356 |
| CTTAGGCA | 0.444 |
| ACAGGTAT | 0.194 |
| AAAAGGAC | 0.171 |
| GGTAATAA | 0.163 |
| ACGTAATC | 0.29 |
| AAAGGAAG | 0.059 |
| CAGGTCAG | -0.242 |
| AAATGTAC | 0.227 |
| ACTACACT | 0.181 |
| AGGTCTTC | -0.0921 |
| ACGAAACT | -0.0505 |
| AGAGAAAA | -0.0157 |
| ATGTAGGA | 0.158 |
